# Results published in PubChem BioAssay (NCI).
# This is part of a sample that, as a whole, favours compounds with a hit. Of some 79,000 tested, about 15% had one in any assay. Values without a mark were called inactive. Activity calls are given as the source filed them. Rule as the data show it: active = growth inhibition above about 70%; inactive = the rest.
# Columns and labels:
# [1] = NCI Yeast Anticancer Drug Screen. Data for the wt1 strain (AID 149);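 also: 0% = growth of vehicle-treated wt1 cultures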; settings: S. cerevisiae wt1 strain (SPY 50644) growth inhibition, active compounds read high
# Outline: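 wt1 strain grown with compound or vehicle; inhibition taken from the growth difference.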
# [2] = NCI Yeast Anticancer Drug Screen. Data for the rad50EPP+ strain (AID 151);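 also: 0% = growth of vehicle-treated control cultures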; settings: S. cerevisiae rad50 mutant strain, active compounds read high
# Outline: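 Read-out is yeast growth inhibition relative to vehicle; cells used were the rad50EPP+ strain.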
# [3] = NCI Yeast Anticancer Drug Screen. Data for the rad50 strain (AID 155);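 also: 0% = growth of vehicle-only cultures of the same strain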; settings: S. cerevisiae rad50 strain growth inhibition, active compounds read high
# Outline: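 DNA repair mutant yeast, compound exposure, growth read-out; inhibition is taken relative to vehicle.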
# [4] = NCI Yeast Anticancer Drug Screen. Data for the mec2-1 strain (AID 157); settings: S. cerevisiae mec2-1 strain, active compounds read high
# Outline: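 Using mec2-1 yeast: add compound, measure growth, express inhibition versus vehicle-treated cultures.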
# [5] = NCI Yeast Anticancer Drug Screen. Data for the rad14 strain (AID 159);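 also: 0% = growth of vehicle-treated control cultures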; settings: S. cerevisiae rad14 strain growth inhibition, active compounds read high
# Outline: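 DNA repair-defective yeast, compound-exposed; % growth inhibition derived by comparison with vehicle-treated controls.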
# [6] = NCI Yeast Anticancer Drug Screen. Data for the sgs1 mgt1 strain (AID 161);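 also: 0% = growth of cultures given vehicle only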; settings: S. cerevisiae sgs1 mgt1 strain, active compounds read high
# Outline: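 Yeast cells carrying a defined DNA-repair defect were exposed to test compounds. Growth inhibition was measured relative to vehicle-treated controls.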
# [7] = NCI Yeast Anticancer Drug Screen. Data for the CLN2oe strain (AID 163);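 also: 0% = growth of vehicle-only control cultures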; settings: S. cerevisiae CLN2oe strain, active compounds read high
# Outline: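 Whole-cell yeast growth assay. A strain engineered for altered cell-cycle control received compound, and inhibition relative to vehicle-treated cultures was recorded.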
# [8] = NCI Yeast Anticancer Drug Screen. Data for the cln2 rad14 strain (AID 165);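 also: 0% = growth equal to vehicle treated cultures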; settings: S. cerevisiae cln2 rad14 strain, active compounds read high
# Outline: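 Yeast strain cln2 rad14, bearing defects in cell cycle control and DNA repair, serves as the test system; values reflect growth inhibition compared with vehicle.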
# [9] = NCI Yeast Anticancer Drug Screen. Data for the bub3 strain (AID 167); settings: S. cerevisiae bub3 mutant strain, active compounds read high
# Outline: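 In this screen, a yeast mutant lacking normal mitotic checkpoint function is challenged with compound. Relative growth versus vehicle gives the inhibition value.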
# [10] = NCI Yeast Anticancer Drug Screen. Data for the wt2 strain (AID 169);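 also: 0% = growth of vehicle-treated yeast cultures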; settings: S. cerevisiae wt2 strain growth inhibition, active compounds read high
# Outline: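 Treated yeast vs. vehicle-treated yeast: growth inhibition determined.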
# [11] = NCI Yeast Anticancer Drug Screen. Data for the mlh1 strain (AID 171);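 also: 0% = growth of vehicle-treated control cultures of the same strain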; settings: S. cerevisiae mlh1 strain growth inhibition, active compounds read high
# Outline: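 A yeast strain with a defined genetic lesion serves as the test organism. Cultures receive compound or vehicle, and growth is measured.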
# [12] = NCI Yeast Anticancer Drug Screen. Data for the mlh1 rad18 strain (AID 175); settings: S. cerevisiae mlh1 rad18 strain growth inhibition, active compounds read high
# Outline: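 Steps: expose repair-defective yeast to compound; measure growth; express inhibition against vehicle-treated controls.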
# [13] = NCI Yeast Anticancer Drug Screen. Data for the rad52 strain (AID 147);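 also: 0% = growth of vehicle-treated control cultures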; settings: S. cerevisiae rad52 mutant growth inhibition, active compounds read high
# Outline: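 Here a repair-compromised yeast strain receives each compound; its growth is then quantified and normalised to vehicle-only controls.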
# [14] = NCI Yeast Anticancer Drug Screen. Data for the sgs1 strain (AID 173);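 also: 0% = growth of vehicle-only control cultures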; settings: S. cerevisiae sgs1 mutant, active compounds read high
# Outline: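 A genetically defined yeast mutant is incubated with the test compound, and its growth is compared to that of the same strain given vehicle.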
# [15] = NCI Yeast Anticancer Drug Screen. Data for the rad18 strain (AID 177); settings: S. cerevisiae rad18 mutant growth inhibition, active compounds read high
# Outline: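 Measured value is growth inhibition of a yeast strain bearing a DNA repair alteration, referenced to vehicle-treated cells.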
# [16] = at 5.0 µM (retest, dose inferred, filed as 0.5)
# [17] = at 50.0 µM (retest, dose inferred, filed as 5.0)
structure (smiles),measurement,setting,value
CCCCCC#CCOC(=O)C(=[N+]=[N-])P(=O)(c1ccccc1)c1ccccc1,growth inhibition,[1]; at 1.2 µM,3%
same,growth inhibition,[1]; at 3.7 µM,-2%
same,growth inhibition,[1]; at 11.0 µM,3%
same,growth inhibition,[1]; at 33.0 µM,-2%
same,growth inhibition,[1]; at 100.0 µM,96% (active)
same,growth inhibition,[2]; at 1.2 µM,21%
same,growth inhibition,[2]; at 3.7 µM,13%
same,growth inhibition,[2]; at 11.0 µM,26%
same,growth inhibition,[2]; at 33.0 µM,14%
same,growth inhibition,[2]; at 100.0 µM,6%
same,growth inhibition,[3]; at 1.2 µM,14%
same,growth inhibition,[3]; at 3.7 µM,21%
same,growth inhibition,[3]; [16],-6%
same,growth inhibition,[3]; at 11.0 µM,13%
same,growth inhibition,[3]; at 33.0 µM,13%
same,growth inhibition,[3]; [17],94% (active)
same,growth inhibition,[3]; at 50.0 µM,87.8% (active)
same,growth inhibition,[3]; at 100.0 µM,95% (active)
same,growth inhibition,[4]; at 1.2 µM,11%
same,growth inhibition,[4]; at 3.7 µM,7%
same,growth inhibition,[4]; [16],-6%
same,growth inhibition,[4]; at 11.0 µM,-3%
same,growth inhibition,[4]; at 33.0 µM,-4%
same,growth inhibition,[4]; [17],97% (active)
same,growth inhibition,[4]; at 50.0 µM,90.5% (active)
same,growth inhibition,[4]; at 100.0 µM,95% (active)
same,growth inhibition,[5]; at 1.2 µM,-11%
same,growth inhibition,[5]; at 3.7 µM,-6%
same,growth inhibition,[5]; at 11.0 µM,-9%
same,growth inhibition,[5]; at 33.0 µM,-6%
same,growth inhibition,[5]; at 100.0 µM,94% (active)
same,growth inhibition,[6]; [16],8%
same,growth inhibition,[6]; [17],46%
same,growth inhibition,[6]; at 50.0 µM,90.8% (active)
same,growth inhibition,[7]; at 1.2 µM,7%
same,growth inhibition,[7]; at 3.7 µM,5%
same,growth inhibition,[7]; at 11.0 µM,9%
same,growth inhibition,[7]; at 33.0 µM,-1%
same,growth inhibition,[7]; at 100.0 µM,96% (active)
same,growth inhibition,[8]; [16],37%
same,growth inhibition,[8]; [17],96% (active)
same,growth inhibition,[8]; at 50.0 µM,86.7% (active)
same,growth inhibition,[9]; at 1.2 µM,1%
same,growth inhibition,[9]; at 3.7 µM,0%
same,growth inhibition,[9]; [16],8%
same,growth inhibition,[9]; at 11.0 µM,-23%
same,growth inhibition,[9]; at 33.0 µM,-23%
same,growth inhibition,[9]; [17],95% (active)
same,growth inhibition,[9]; at 50.0 µM,89.3% (active)
same,growth inhibition,[9]; at 100.0 µM,95% (active)
same,growth inhibition,[10]; at 1.2 µM,4%
same,growth inhibition,[10]; at 3.7 µM,10%
same,growth inhibition,[10]; at 11.0 µM,5%
same,growth inhibition,[10]; at 33.0 µM,5%
same,growth inhibition,[10]; at 100.0 µM,97% (active)
same,growth inhibition,[11]; at 1.2 µM,28%
same,growth inhibition,[11]; at 3.7 µM,23%
same,growth inhibition,[11]; at 11.0 µM,26%
same,growth inhibition,[11]; at 33.0 µM,20%
same,growth inhibition,[11]; at 100.0 µM,97% (active)
same,growth inhibition,[12]; [16],22%
same,growth inhibition,[12]; [17],96% (active)
same,growth inhibition,[12]; at 50.0 µM,87% (active)
Nc1nc(N)c2c(n1)CCC(S(=O)(=O)c1ccc3ccccc3c1)C2 (stereo unspecified),growth inhibition,[13]; at 1.2 µM,26%
same,growth inhibition,[13]; at 3.7 µM,44%
same,growth inhibition,[13]; at 11.0 µM,54%
same,growth inhibition,[13]; at 33.0 µM,62%
same,growth inhibition,[13]; at 100.0 µM,65%
same,growth inhibition,[2]; at 1.2 µM,23%
same,growth inhibition,[2]; at 3.7 µM,35%
same,growth inhibition,[2]; at 11.0 µM,39%
same,growth inhibition,[2]; at 33.0 µM,40%
same,growth inhibition,[2]; at 100.0 µM,40%
same,growth inhibition,[3]; at 1.2 µM,-3%
same,growth inhibition,[3]; at 3.7 µM,13%
same,growth inhibition,[3]; [16],56%
same,growth inhibition,[3]; at 11.0 µM,32%
same,growth inhibition,[3]; at 33.0 µM,45%
same,growth inhibition,[3]; [17],72% (active)
same,growth inhibition,[3]; at 50.0 µM,49.2%
same,growth inhibition,[3]; at 100.0 µM,54%
same,growth inhibition,[4]; at 1.2 µM,14%
same,growth inhibition,[4]; at 3.7 µM,46%
same,growth inhibition,[4]; [16],83% (active)
same,growth inhibition,[4]; at 11.0 µM,65%
same,growth inhibition,[4]; at 33.0 µM,80% (active)
same,growth inhibition,[4]; [17],91% (active)
same,growth inhibition,[4]; at 50.0 µM,84.9% (active)
same,growth inhibition,[4]; at 100.0 µM,80% (active)
same,growth inhibition,[5]; at 1.2 µM,-2%
same,growth inhibition,[5]; at 3.7 µM,-6%
same,growth inhibition,[5]; at 11.0 µM,-11%
same,growth inhibition,[5]; at 33.0 µM,-8%
same,growth inhibition,[5]; at 100.0 µM,-4%
same,growth inhibition,[6]; [16],49%
same,growth inhibition,[6]; [17],60%
same,growth inhibition,[6]; at 50.0 µM,36%
same,growth inhibition,[7]; at 1.2 µM,-3%
same,growth inhibition,[7]; at 3.7 µM,6%
same,growth inhibition,[7]; at 11.0 µM,0%
same,growth inhibition,[7]; at 33.0 µM,8%
same,growth inhibition,[7]; at 100.0 µM,6%
same,growth inhibition,[8]; [16],5%
same,growth inhibition,[8]; [17],7%
same,growth inhibition,[8]; at 50.0 µM,6.95%
same,growth inhibition,[9]; at 1.2 µM,-41%
same,growth inhibition,[9]; at 3.7 µM,-27%
same,growth inhibition,[9]; [16],32%
same,growth inhibition,[9]; at 11.0 µM,-27%
same,growth inhibition,[9]; at 33.0 µM,3%
same,growth inhibition,[9]; [17],30%
same,growth inhibition,[9]; at 50.0 µM,-7.8%
same,growth inhibition,[9]; at 100.0 µM,2%
same,growth inhibition,[10]; at 1.2 µM,-35%
same,growth inhibition,[10]; at 3.7 µM,-8%
same,growth inhibition,[10]; at 11.0 µM,1%
same,growth inhibition,[10]; at 33.0 µM,5%
same,growth inhibition,[10]; at 100.0 µM,23%
same,growth inhibition,[11]; at 1.2 µM,-5%
same,growth inhibition,[11]; at 3.7 µM,3%
same,growth inhibition,[11]; at 11.0 µM,8%
same,growth inhibition,[11]; at 33.0 µM,10%
same,growth inhibition,[11]; at 100.0 µM,9%
same,growth inhibition,[14]; at 1.2 µM,16%
same,growth inhibition,[14]; at 3.7 µM,45%
same,growth inhibition,[14]; at 11.0 µM,55%
same,growth inhibition,[14]; at 33.0 µM,56%
same,growth inhibition,[14]; at 100.0 µM,44%
same,growth inhibition,[12]; [16],48%
same,growth inhibition,[12]; [17],54%
same,growth inhibition,[12]; at 50.0 µM,13.6%
same,growth inhibition,[15]; at 1.2 µM,7%
same,growth inhibition,[15]; at 3.7 µM,1%
same,growth inhibition,[15]; at 11.0 µM,8%
same,growth inhibition,[15]; at 33.0 µM,20%
same,growth inhibition,[15]; at 100.0 µM,22%
